The record followed here is PubChem BioAssay AID1446 (The Scripps Research Institute Molecular Screening Center, 2008).

SMILES strings stand for the structures. Among all 220,000 compounds or so, about 2,400 (1.1%) were called active.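 How the source made its calls: active means inhibition above the campaign mean plus 3 SD over all tested compounds (cut at about 24% in these data); inactive means the rest.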 The entries come from a sample that favours actives as a whole.

The nature of this assay: viability loss in Ba/F3 EpoR-JAK2V617F cells – cell-based, luminescence, JAK2V617F inhibitor project, primary screen (AID 1446).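 Further: cytokine-independent growth of Ba/F3 cells driven by EpoR plus mutant JAK2; 0% = DMSO-treated cells and 100% = JAK inhibitor I control.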 To be noted: ATP luminescence, at 5.6 µM, stronger effect = higher value.
For the compound `O=C(NC(=O)c1ccccc1N1CCCCC1)Nc1ccc(Br)cc1`, the inhibition is 0.79% (inactive). Regarding `O=C(CCCn1c(=O)c2sccc2n(CC(=O)NCC2CCCO2)c1=O)NCc1ccco1` (stereo not given), the inhibition is -0.32% (inactive). The same measure for `CSc1nc(N(C)NC(=O)c2cccc(C)c2)c2ccccc2n1`: 93.6% (active). Take `CCn1c(/C=C/c2ccc([N+](=O)[O-])o2)nc2ccccc2c1=O`: the inhibition is 40.5% (active). The value for `COc1ccc(NC(=S)Nc2ccccc2Cl)cn1` was 4% (inactive); that for `Cc1nc(Cl)c(C#N)c2c1CCCC2` was -4.53% (inactive); that for `COc1ccc(C(=O)NC(Cc2ccc(OC(=O)c3ccc(OC)cc3)cc2)C(=O)O)cc1` (stereo not given) was -2.6% (inactive). The same measure for `C/C(=N\NC(=O)C(N)=O)c1ccc2c(c1)OCCO2`: 1.44% (inactive).

Consider `CCCCCN(C(=O)NC(=O)Nc1cccc(C)c1C)S(C)(=O)=O`, for which the inhibition was 1.95% (inactive). The value for `Cc1ccc(NC(=S)N(Cc2ccco2)C(C)c2cccs2)cc1` (stereo not given) was 3.37% (inactive). For `CC(NC(=O)Nc1ccccc1)C(c1cccs1)N1CCN(c2ccccc2)CC1` (stereo not given), the inhibition was -1.45% (inactive). The same measure for `CC1(C)C2CC=C(/C=N/NC(=O)c3ccc(Cl)cc3)C1C2` (stereo not given): -0.76% (inactive); for `CCC1CCCCN1CCCNC(=O)C1CCC(Cn2c(=O)[nH]c3ccccc3c2=O)CC1` (stereo not given): 2.93% (inactive); for `COc1ccccc1C1C2=C(COC2=O)Nc2cc3c(cc21)OCO3` (stereo not given): 85.5% (active).

Consider `COc1cc(C=O)ccc1Oc1nnnn1-c1ccccc1`, for which the inhibition is 1.87% (inactive).

For the compound `CCn1c(CSCc2c(Cl)cccc2Cl)n[nH]c1=S`, the inhibition is -2.13% (inactive). For `Clc1ccc(C[n+]2cc(-c3ccccc3)n3c2CCC3)cc1`, the inhibition was 70.5% (active). The same measure for `CCCOC(=O)c1[nH]c2c(c1C)C(=O)CC(c1cccs1)C2` (stereo not given): 74.3% (active); for `C[C@H](NC(=O)c1ccccc1Cl)C(=O)OCCOc1cccc(Cl)c1`: -3.18% (inactive). Consider `COc1ccc(S(=O)(=O)NC(C)C)cc1C(=O)NC1CCCCC1`, for which the inhibition was -1.5% (inactive).

For `COc1ccc(C)cc1Nc1nc(-c2c(C)[nH]c3ccccc23)cs1`, the inhibition is -2.69% (inactive). The value for `O=[N+]([O-])c1ccc2nc(-c3ccccn3)[nH]c2c1` was 2.31% (inactive). The same measure for `COc1ccc2nc(Nc3nc(-c4ccncc4)cs3)sc2c1`: 3.58% (inactive). The same measure for `COc1cc(/C=C2/C(=O)ON=C2C)ccc1OCc1cccc(F)c1`: 67.1% (active); for `COc1ccc(OCC(=O)NNC(=O)c2cccc(C)c2)cc1`: -0.28% (inactive).

With `CCOC(=O)c1c(-c2ccc(C)cc2)csc1/N=C(\C)C1=C(O)c2ccccc2C1=O`, the inhibition was -3.38% (inactive). The value for `COc1ccc(C(=O)NC(=S)Nc2ccc(N3CCCC3)cc2)cc1OC` was -0.26% (inactive). The same measure for `Cc1ccc(CNC(=O)CCNC(=O)Cn2ccc3ccccc3c2=O)cc1`: 0.07% (inactive); for `Cc1[nH]n(C)c(=O)c1N=Nc1ccc(S(C)(=O)=O)cc1`: 1.06% (inactive). The value for `NS(=O)(=O)c1ccc(NC(=O)COC(=O)c2ccc(Cl)nc2)cc1` was 0.7% (inactive); that for `COc1ccc(N(C(=O)c2ccc(C)cc2)S(=O)(=O)c2cccs2)cc1` was 0.51% (inactive); that for `O=c1oc2ccccc2cc1-c1cn(-c2ccccc2)c(=S)[nH]1` was 35.7% (active).

Consider `CC(=O)NC(Cc1ccc(F)c(F)c1)C(=O)NC1CCN(c2nnnn2-c2ccccc2)CC1` (stereo not given), for which the inhibition is 1.68% (inactive).

For `CN(C)CCNC(=O)/C(=C/c1cccc([N+](=O)[O-])c1)NC(=O)c1ccccc1`, the inhibition is 3.86% (inactive). For the compound `COc1ccc(CN(C)C(C)C(=O)NC2CCCc3ccccc32)cc1` (stereo not given), the inhibition was 3.02% (inactive).

`Cc1ccc(NC(=O)Nc2ccccc2)c(Br)c1`: the inhibition is 1.27% (inactive).

Turning to `COc1ccc(OC)c(Nc2nc(-c3ccc(O)c(O)c3)cs2)c1`, the inhibition was 35.7% (active). The same measure for `CSCCC(NS(=O)(=O)c1ccc2c(c1)oc(=O)n2C)C(=O)NCc1ccccc1` (stereo not given): -3.72% (inactive). The same measure for `CC(C)(C)OC(=O)NCCCCCC(=O)N/N=C/c1coc2ccccc2c1=O`: 0.8% (inactive); for `O=C(N/N=C\c1cc(Br)c(Br)o1)C1COc2ccccc2O1` (stereo not given): -4.95% (inactive); for `O=C(/C=C/c1ccc(OCc2c(F)cccc2Cl)cc1)N1CCOCC1`: 64.4% (active). The value for `Oc1ccc(N=Nc2nccs2)c(O)c1` was 8.36% (inactive); that for `CC1(C)OC(=O)C(=CSc2ccc(C(C)(C)C)cc2)C(=O)O1` was -1.81% (inactive); that for `N/C(=N\OC(=O)Nc1ccccc1)c1ccno1` was 4.88% (inactive).

As for `N#CC1(C#N)C(C(=O)C23CC4CC(CC(C4)C2)C3)C12CCOCC2` (stereo not given), the inhibition is -2.53% (inactive). As to `CCOC(=O)C1CCN(c2ncnc3c2oc2ccc(Br)cc23)CC1`, the inhibition is 0.71% (inactive). The same measure for `CCOC(=O)c1ccccc1NS(=O)(=O)c1ccc(OC)cc1`: -0.82% (inactive). For `Cc1cc(C)n(CC(O)CN(c2ccccc2)S(=O)(=O)c2ccc3ccccc3c2)n1` (stereo not given), the inhibition was 0.98% (inactive). The same measure for `Cc1cc(C)cc(OCC(=O)Nc2ccc(S(=O)(=O)Nc3ccccn3)cc2)c1`: -4.41% (inactive); for `COc1cccc(NC(=O)CC2C(=O)NCCN2C(=S)Nc2ccc(F)cc2)c1` (stereo not given): 3.64% (inactive). The value for `COc1ccc2nc(SCc3ccccc3)nc(C)c2c1` was 2.96% (inactive); that for `CC(=O)Nc1ccc(Nc2c3ccccc3nc3ccccc23)cc1` was 102% (active).

Consider `Cc1ccc(CN(C)CC(=O)Nc2cccc([N+](=O)[O-])c2)o1`, for which the inhibition is -2.99% (inactive).

For the compound `CC(C)CCN1CCN(C/C=C/c2ccco2)CC1CCO` (stereo not given), the inhibition is -3.77% (inactive). The value for `CCOC(=O)N1CCN(S(=O)(=O)c2ccc(C(=O)Nc3ccc(F)cc3F)cc2)CC1` was 54.4% (active). The value for `COc1ccc(/C=C2/SC(=O)N(CCCCCC(=O)Nc3ccccc3C(=O)O)C2=S)cc1` was -2.34% (inactive); that for `CCOC(=O)C1(S(=O)(=O)c2ccccc2)CCN(Cc2ccccc2)CC1` was 0.13% (inactive); that for `Nc1ncc(-c2cc3ccccc3oc2=O)s1` was 6.85% (inactive).

Take `COC(=O)COc1cccc2c(=O)n(CC(=O)NCc3ccccc3)ccc12`: the inhibition is 58.8% (active). Take `Fc1ccc2[nH]c3c(N4CCSCC4)ncnc3c2c1`: the inhibition was -5.13% (inactive).
